Measurements published in PubChem BioAssay (NCATS).
Records with an inconclusive call do not appear. The call rests on the fitted dose curve; in most records, active means well fitted inhibition curve with a large enough effect; inconclusive means small, poorly fitted or top-dose-only effect, or effect the other way; inactive means flat fitted curve, though single readings scatter.

Molecular target: ATP-dependent 6-phosphofructokinase (Trypanosoma brucei brucei) (UniProt O15648)
Assay: qHTS Assay to Find Inhibitors of T. brucei phosphofructokinase: hit validation (AID 492961);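 further: luminescence reports ADP formed as PFK phosphorylates fructose-6-phosphate with ATP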
Details: T. brucei PFK, ADP-Glo luminescence; series mostly up to 24.3 µM; activity change, negative = inhibition: at the top concentration
Source text: NIH Molecular Libraries Probe Production Network [MLPCN] NIH Chemical Genomics Center [NCGC] Grant: 1 R03 MH092153-01 PI Name: Malcolm Walkinshaw, University of Edinburgh NCGC Assay Overview: Various species of the protozoan family Trypanosomatidae are responsible for a range of serious human diseases in tropical and subtropical areas of the world. […] Many of the disorders caused by trypanosomatids are fatal if left untreated, but most currently used drugs are inefficient and toxic. […] Oxidative metabolism involving the mitochondrial tricarboxylic acid cycle and oxidative phosphorylation are repressed in these parasites, and recent RNA interference (RNAi) experiments have shown that even partial depletion of certain individual glycolytic enzymes can lead to the death of cultured parasites. One such glycolytic enzyme, phosphofructokinase (PFK), catalyzes the formation of fructose-1,6-bisphosphate (F1,6BP) and ADP from fructose-6-phosphate (F6P) and ATP, and in many metabolic circumstances makes an important contribution to the control of flux through the glycolytic pathway. As a specific glycolytic target, PFK is particularly attractive as it catalyzes the first irreversible step in glycolysis, and structural and kinetic studies have shown very substantial and essential differences from corresponding host enzymes, allowing for the discovery of parasite-selective inhibitors. The goal of this screen is to find small-molecule inhibitors of T. brucei PFK using a biochemical assay that measures PFK activity as a function of ADP production. A luminescence-based assay for T. brucei PFK activity has been developed which uses luciferase to detect production of ADP. Traditional luciferase-based nucleotide detection reagents rely on ATP production as a direct substrate for the luciferase reaction; however, PFK catalyzes the transfer of a phosphate from ATP to F6P, resulting in the net depletion of ATP. To directly measure the ADP product of the PFK reaction, we used the ADP-Glo detection kit (Promega), which utilizes two separate reactions to 1) deplete all remaining uncatalyzed ATP and 2) convert all remaining ADP to ATP, which is then detected through a traditional luciferase-coupled reaction. Compounds were screened as a concentration-titration series that ranged from 57 uM to 0.7 nM.
NCGC Assay Protocol Summary: Substrate buffer was dispensed into white, solid 1536-well plates at 3uL/well in 0.1M triethanolamine (TEA) buffer, pH 8.0, containing final concentrations of 5 mM MgCl2, 0.01% Tween20, 0.5 mM fructose-6-phosphate (F6P) and 0.1mM ATP. Then, 23 nL of compounds or DMSO were delivered to each well using a pin tool. One uL T. brucei PFK (0.1M TEA, 0.01% Tween20, 0.1% bovine serum albumin (BSA) and 1.25nM PFK, final concentrations) was then dispensed, and plates were incubated at room temperature for 45 min. The luminescent detection reagent, ADP-Glo (Promega), was then added in two steps: the first reagent, ADP-Glo (which converts remaining uncatalyzed ATP), was added at 2.5uL/well and incubated for ten minutes at room temperature, and the second component, Kinase Detection reagent (which converts ADP to ATP as a substrate for luciferase-based luminescence), was added immediately after at 5uL/well, followed by one final ten minute room temperature incubation. The plates were measured on a ViewLux plate reader for luminescent signal using a clear filter with a one second exposure. The %Activity was determined from the corrected luminescence values. As no specific T. brucei PFK inhibitors have been identified in the literature, 1x (1.25nM) and 0x PFK enzyme controls (untreated) were included to normalize %Activity of identified inhibitors; 0x enzyme values corresponded to 100%Activity (full inhibition), while 1x PFK enzyme values were used to normalize 0%Activity (no inhibition). Concentration-response curves were fitted to the signals arising from the resulting luminescence. […]

Chain of ATP-dependent 6-phosphofructokinase (Trypanosoma brucei brucei) (O15648 whole entry, looked up): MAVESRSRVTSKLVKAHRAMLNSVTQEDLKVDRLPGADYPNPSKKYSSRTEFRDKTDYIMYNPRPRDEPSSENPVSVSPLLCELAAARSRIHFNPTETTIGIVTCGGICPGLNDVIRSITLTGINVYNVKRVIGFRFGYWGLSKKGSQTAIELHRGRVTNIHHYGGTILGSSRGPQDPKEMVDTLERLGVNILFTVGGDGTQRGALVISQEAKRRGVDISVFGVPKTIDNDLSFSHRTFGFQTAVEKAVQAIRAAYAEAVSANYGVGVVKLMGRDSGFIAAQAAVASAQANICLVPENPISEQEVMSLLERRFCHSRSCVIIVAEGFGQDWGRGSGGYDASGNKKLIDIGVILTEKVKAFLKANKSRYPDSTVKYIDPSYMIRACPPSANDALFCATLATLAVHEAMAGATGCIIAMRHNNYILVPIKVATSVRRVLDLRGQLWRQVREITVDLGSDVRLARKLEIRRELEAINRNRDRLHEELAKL

Activity change, negative = inhibition, inactive:
NC(=O)N[C@H]1NC(=O)NC1=O 16.1%, COC(=O)C1=C(C)NC(C)=C(C(=O)OC(C)C)[C@H]1c1cccc2nonc12 5.43%, NCc1ccccc1CC(=O)N[C@@H]1C(=O)N2C(C(=O)O)=C(CSc3nnnn3CC(=O)O)CS[C@@H]12 -13.2%, COc1ccc2cc1Oc1ccc(cc1)CC1c3c(cc4c(c3Oc3cc5c(cc3OC)CCN(C)C5C2)OCO4)CCN1C (stereo not given) -7.38% [at 51.4 µM], CCCC(=O)Nc1ccc(OC[C@@H](O)CNC(C)C)c(C(C)=O)c1 -3.5%, O[C@@](CCN1CCCC1)(c1ccccc1)C1CCCCC1 10.9%, C#C[C@]1(O)CCC2C3CCC4=CC(=O)CCC4C3CC[C@@]21C (stereo not given in full) -1.48% [at 51.4 µM], CN[C@H]1[C@H](O)[C@@H](O[C@@H]2[C@H](O)[C@@H](O[C@H]3OC(CN)=CC[C@H]3N)[C@@H](N)C[C@H]2N)OC[C@@]1(C)O 19.7%, C[N+]12CCC(CC1)[C@@H](OC(=O)C(O)(c1ccccc1)c1ccccc1)C2 -5.32%, C[C@H](CCC(=O)O)[C@H]1CC[C@@H]2[C@@H]3[C@@H](O)C[C@H]4C[C@@H](O)CC[C@@]4(C)[C@H]3CC[C@@]21C -2.42%, NC[C@@H]1O[C@H](O[C@H]2[C@H](O)[C@H](O[C@@H]3O[C@H](CO)[C@@H](O)[C@H](N)[C@@H]3O)[C@@H](N)C[C@H]2N)[C@@H](O)[C@H](O)[C@@H]1O -0.487%, O=C1O[C@H](CN2CCOCC2)CN1/N=C\c1ccc([N+](=O)[O-])o1 8.7%, CC[C@@H]1OC(=O)[C@H](C)[C@H](O[C@@H]2C[C@](C)(OC)[C@H](O)[C@H](C)O2)[C@H](C)[C@H](O[C@@H]2O[C@@H](C)C[C@@H](N(C)C)[C@@H]2O)[C@](C)(O)C[C@H](C)C(=NOCOCCOC)[C@H](C)[C@H](O)[C@]1(C)O 9.27%, CC(=O)OCC(=O)[C@@]12OC(C)(C)O[C@@H]1C[C@H]1[C@H]3C[C@H](F)C4=CC(=O)C=C[C@@]4(C)[C@]3(F)[C@H](O)C[C@@]12C 5.95%, OCC1OC(n2cnc3c(=S)nc[nH]c32)C(O)C1O (stereo not given) -1.92% [at 51.4 µM], COC(=O)N/N=C/C1=C[N+](=O)c2ccccc2[N+]1=O 4.14% [at 51.4 µM], CC(C)(C)NC[C@@H](O)COc1ccccc1C1CCCC1 0.245%, CCC1OC(=O)C(C)[C@@H](O[C@H]2C[C@@](C)(OC)C(O)C(C)O2)C(C)[C@@H](O[C@@H]2OC(C)CC(N(C)C)C2O)[C@@](C)(O)CC(C)C(=O)[C@@H](C)C(O)[C@]1(C)O (stereo not given in full) -6.49% [at 51.4 µM], CN1CCO[C@H](c2ccccc2)c2ccccc2C1 -0.222%, CC(=O)O[C@H]1C[C@@]2(C)[C@H](C[C@@H](O)[C@H]3[C@@]4(C)CC[C@@H](O)[C@@H](C)[C@H]4CC[C@@]32C)C1=C(CCC=C(C)C)C(=O)O 6.14% [at 51.4 µM], CN(C)CCc1c[nH]c2ccc(CC3COC(=O)N3)cc12 (stereo not given) 0.265% [at 51.4 µM], CN1CCN([C@@H](c2ccccc2)c2ccc(Cl)cc2)CC1 -1.45%, C[C@@]12C=CC(=O)C=C1CCC1C3CC(O)[C@@](O)(C(=O)CO)[C@]3(C)CC(O)[C@]12F (stereo not given in full) 5.59% [at 51.4 µM], NC(=O)c1cc[n+](CC2=C(C(=O)[O-])N3C(=O)[C@@H](NC(=O)Cc4cccs4)[C@@H]3SC2)cc1 -7.47%, Clc1ccc([C@H](Cn2ccnc2)OCc2csc3c(Cl)cccc23)c(Cl)c1 14%, CCC(=O)O[C@@]1(C(=O)SCF)[C@@H](C)C[C@H]2[C@@H]3C[C@@H](F)C4=CC(=O)C=C[C@@]4(C)[C@]3(F)[C@@H](O)C[C@]21C -2.84%, COc1ccc(CC(N)C(=O)NC2C(CO)OC(n3cnc4c(N(C)C)ncnc43)C2O)cc1 (stereo not given) -7.94% [at 51.4 µM], CC(=O)N(C[C@@H](C)C(=O)O)c1c(I)cc(I)c(N)c1I 2.89%, CC1(C)SC2C(N3C(=O)C(c4ccccc4)NC3(C)C)C(=O)N2C1C(=O)O (stereo not given) -12% [at 51.4 µM], CC1C2CCC3C4CC=C5CC(N(C)C)CC[C@@]5(C)C4CC[C@@]32CN1C (stereo not given in full) 0% [at 51.4 µM], Cc1ccc2c(c1)c1c3n2CCN[C@H]3CCC1 4.78% [at 51.4 µM], C[C@H](O)Cn1cnc2c1c(=O)n(C)c(=O)n2C -2.24%, CC(=O)[C@@]1(O)CC[C@H]2[C@H]3C[C@@H](C)C4=CC(=O)C=C[C@]4(C)[C@@]3(F)[C@@H](O)C[C@]21C 10.5%, CC(=O)OCC(=O)[C@@]1(O)CC[C@@H]2[C@H]3CCC4=CC(=O)C=C[C@]4(C)[C@]3(F)[C@@H](O)C[C@@]21C 2.66%, COC1CC(O[C@H]2/C(C)=C/CC3CC(C[C@]4(CCC(C)C(C5CCCCC5)O4)O3)OC(=O)[C@H]3C=C(C)/C(=N/O)C4OC/C(=C\C=C\[C@@H]2C)[C@@]43O)OC(C)C1O (stereo not given in full) -0.541% [at 51.4 µM], O=C(O)[C@@H]1[C@@H]2C[C@H]3c4[nH]c5ccccc5c4CCN3C[C@@H]2CC[C@@H]1O -1.28%, CCC1OC(=O)CC(O)C(C)[C@@H](O[C@@H]2OC(C)[C@H](O[C@@H]3C[C@@](C)(O)C(O)C(C)O3)C(N(C)C)C2O)[C@H](CC=O)CC(C)C(=O)/C=C/C(C)=C/[C@@H]1COC1OC(C)C(O)C(OC)[C@@H]1OC (stereo not given in full) -6.06% [at 51.4 µM], Clc1ccc(CC[C@H](Cn2ccnc2)Sc2c(Cl)cccc2Cl)cc1 1.59%, C[C@@H](C(=O)O)c1ccc(C(=O)c2ccccc2)s1 -9.21%, NCC1CCC(N)C(O[C@@H]2C(O)[C@H](O[C@H]3OC(CO)C(O)C(N)C3O)[C@@H](N)C[C@H]2N)O1 (stereo not given in full) -4.87% [at 51.4 µM]
